# Compound activity deposited in PubChem BioAssay by National Center for Advancing Translational Sciences (NCATS).
# NIH3T3 tox – kills NIH 3T3 cells | Potency, µM (top dose mostly 96.7 µM), inactives show at the highest dose activity change, negative = cytotoxicity, actives largely listed as inhibitors | hit rate 4.3% among 94,000 | AID 1345082 | NIH 3T3 viability, CellTiter-Glo ATP luminescence, 48-72 h; also: % is scaled to controls: 0 for no effect and ±100 for the full control effect; nearly all actives have a fitted effect of over 55% in size
#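 Cytotoxicity is measured as loss of cellular ATP: NIH 3T3 cells (400/well) are exposed to compound for 48 or 72 hr at 37 °C, then CellTiter-Glo luminescence is imaged after 10 min at room temperature.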
# hNpr1 antagonist – human Npr1 receptor antagonism. P16066. HEK293 hNpr1 GloSensor cGMP, ANP-stimulated luminescence. Potency, µM (top dose mostly 46.3 µM), without a hit: at the highest dose activity change, negative = inhibition, usual class: inhibitors. hit rate 1.6% among 76,000; calls by dose curve; also: % is scaled to controls: 0 for no effect and ±100 for the full control effect; nearly all actives have a fitted effect of over 60% in size
#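 Compound pre-incubated 30 min at room temperature on GloSensor-loaded HEK293 cells stably carrying hNpr1 and the pGS-40F cGMP biosensor. Stimulation uses hNppA at 0.1 nM final; luminescence is taken at baseline and 20 min post-agonist.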
# HEK cytotox – kills HEK 293 cells; hit rate 6.6% among 94,000; HEK 293 viability, ATP luminescence (CellTiter-Glo), 48-72 h; Potency, µM (doses to about 115 µM), for the others: at the highest dose activity change, negative = cytotoxicity, most hits filed as inhibitors; also: % is scaled to controls: 0 for no effect and ±100 for the full control effect; nearly all actives have a fitted effect of over 60% in size
#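 HEK 293 seeded at 250 cells/well receive compound via pintool. After 48 or 72 hr at 37 degree Celsius, 5% CO2 and 95% humidity, CellTiter-Glo is dispensed and luminescence read following 10 min at room temperature.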
# SNCA viab count – reduces viability of HEK-293 SNCA reporter cells | hit rate 0.12% among 150,000 | Potency, µM (top dose mostly 57.1 µM), for the others: at the highest dose activity change, negative = cytotoxicity, hits mostly cytotoxic | AID 1671193 | HEK-293-SNCA-luc viability, GF-AFC fluorescence, 24 h;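 also: 0% = DMSO-treated cells and -100% = medium-only wells without cells; nearly all actives have a fitted effect of over 30% in size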
#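 HEK-293-SNCA-luc cells (1500/well) plated 24 h, then exposed 24 h to a dilution series; GF-AFC added 30 min at 37C, fluorescence 405/540 nm; normalised to medium-only and DMSO wells, Hill fit.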
# FLuc inh-1 – blocks purified firefly luciferase enzyme activity; purified P. pyralis luciferase, luminescence, biochemical; AID 1347043; hit rate 2.5% among 76,000; P08659; Potency, µM (highest dose often 115 µM), most hits filed as inhibitors; also: % is scaled to controls: 0 for no effect and ±100 for the full control effect; nearly all actives have a fitted effect of over 65% in size
#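 Purified P. pyralis luciferase (10nM final) in 50mM Tris acetate pH 7.5, 10mM Mg acetate, 0.01% Tween-20, 0.05% BSA with 10uM D-luciferin and 10uM ATP. Compounds titrated qHTS. Luminescence imaged on CCD.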
# SNCA expr inhib – SNCA gene expression inhibition | HEK-293 SNCA-luciferase knock-in, luminescence, 24 h | Potency, µM (doses to about 57.2 µM), without a hit: top-dose activity change, negative = inhibition, hits mostly inhibitors | hit rate 0.17% among 140,000;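 also: plate controls were DMSO cells for no effect and cell-free wells for full effect; nearly all actives have a fitted effect of over 45% in size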
# FLuc SDR no ATP – stabilizes firefly luciferase without ATP; shares compounds with FLuc inh-1; Purified FLuc-C-HiBiT, Nano-Glo HiBiT luminescence, no ATP; Potency, µM (doses to about 32.7 µM), for inactives: at the highest dose activation (signal gain), most hits filed as activators; hit rate 7.8% among 1,300; AID 1963318; also: nearly all actives have a fitted effect of over 55% in size
# FLuc SDR ATP – binders stabilizing firefly luciferase, plus ATP. shares compounds with FLuc inh-1. hit rate 8.7% among 1,300. Potency, µM (titrated, usually from 32.7 µM), without a hit: top-dose activation (gain of signal), hits mostly activators. purified FLuc-C-HiBiT + ATP, HiBiT complementation luminescence;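 also: signal reports ligand binding via conformational change of the enzyme rather than luciferase catalysis; % of control where 0% means no effect; nearly all actives have a fitted effect of over 55% in size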
# FLuc inh-2 – blocks firefly luciferase enzymatic activity; shares compounds with FLuc inh-1; Potency, µM (highest dose often 32.7 µM), for the others: at the highest dose activity change, negative = inhibition, usual class: inhibitors; hit rate 42% among 1,300; purified FLuc-C-HiBiT enzyme, luciferin luminescence; also: % is scaled to controls: 0 for no effect and ±100 for the full control effect; nearly all actives have a fitted effect of over 70% in size
# Active calls of the source: *; i = inactive; u = inconclusive; x = no result given; [ ] = another dose, or the depositor's remark. An excerpt weighted towards active compounds, which were near 7.2% of everything screened. Unless noted, calls follow the shape of the dose curve; as a rule, active = well fitted curve in the direction sought with a large enough effect; inconclusive = small, poorly fitted or top-dose-only effect, or another doubt; inactive = no such curve, though single readings can be large; an effect the other way counts as inactive or inconclusive. Potency is read from the fitted curve at half-maximal effect.
SMILES,NIH3T3 tox,hNpr1 antagonist,HEK cytotox,SNCA viab count,FLuc inh-1,SNCA expr inhib,FLuc SDR no ATP,FLuc SDR ATP,FLuc inh-2
COc1ccc(NC(=O)Nc2cccc(-c3ccc(N4CCOCC4)nn3)c2)cc1,-21%,10µM*,u,-12%,1.1µM*,-26%,u,u,1.8µM*
O=C(c1ccc2nc(-c3cccnc3)oc2c1)N1CCOCC1,-15%[138 µM],x,u,1%[87.6 µM],x,44%[87.6 µM],x,x,x
Cc1cccc(OCCc2noc(C3CN(C(=O)Nc4ccc5c(c4)OCCO5)C3)n2)c1,u,u,u,2%,3.5µM*,73%,u,20%,7µM*
Cc1ccc(-c2noc([C@@H]3C[C@H](NC(=O)Nc4ccc(Cl)cc4)CN3C)n2)cc1,-32%[174 µM],-12%[70.6 µM],-43%[172 µM],5%[87.6 µM],i,-23%[87.6 µM],x,x,x
COc1cccc2cc(C(=O)Nc3ccc(CC(=O)O)cc3)c(=O)oc12,x,x,x,-7%,x,u,2.5µM*,1.8µM*,3.1µM*
Cc1ccc(-n2ncc3c(N4CCCC(C)C4)ncnc32)cc1C (configuration not stated),x,x,x,x,x,x,3.5µM*,1.2µM*,0.16µM*
CC1CCN(c2ncnc3c2cnn3-c2ccc(F)cc2)CC1,x,x,x,-9%,x,0%,19%,19%,11µM*
COCCNC(=O)C1CCN(c2nccc(Nc3ccc(C)cc3)n2)CC1,u,x,u,-10%[12.5 µM],x,5%,x,x,x
CN1CCN(c2cc(=O)c3ccnc(Nc4ccccn4)c3o2)CC1,u,1%[70.6 µM],-6%[172 µM],3%[87.6 µM],i,21%[87.6 µM],x,x,x
Cc1ccc(C(=O)Nc2onc3c2CCCC3)cc1,x,x,x,-10%,x,u,u,3.9µM*,0.99µM*
O=C(Nc1ccc(Cl)cc1)Nc1ccc2n(c1=O)C[C@H]1C[C@@H]2CN(C(=O)c2ccc3ccccc3c2)C1,40µM*,-23%,28µM*,u,14µM*,u,13%,8%,u
Cc1c(C(=O)N(Cc2cccc(OCC3CCOC3)c2)Cc2ccccn2)[nH]c2ccc(Cl)cc12 (configuration not stated),-12%,2%,u,-6%,i,16%,x,x,x
Cc1cn2nc(C(=O)Nc3ccc(Cl)cc3)cc2c(N(C)Cc2ccccc2)n1,-20%,8%,-17%,3%,i,15%,x,x,x
C=CCn1cc2c3c(cccc31)[C@H](CC(C)C)N[C@H](C(=O)O)C2,u,2%[70.6 µM],-26%[172 µM],1%[87.6 µM],i,6%[87.6 µM],x,x,x
Cc1cn2c(=O)cc(COC(=O)c3cccc(NC(=O)COc4ccccc4Cl)c3)nc2s1,x,x,x,0%,x,u,13%,9.9µM*,7µM*
CC1(NC(=O)C2CC2)CN(Cc2nc(-c3cccc(F)c3)cs2)C1,-20%[138 µM],25µM*,u,-6%[87.6 µM],2.8µM*,2%[87.6 µM],u,19%[49.3 µM],u
CN1CCN(c2ccc(-c3cc4c(ccn4C)c(C(=O)NCCc4ccccn4)n3)cc2)CC1,20µM*,-12%,35µM*,u,0.79µM*,-18%,u,u,2.8µM*
CCn1cc(-c2ccc(F)cc2)cc1C(=O)O,-20%,-13%,-14%,-3%,i,2%,16%,11%,-8%
O=C(Nc1ccc2c(c1)OCCO2)N1CCCC(c2nc(C3CCOCC3)no2)C1 (configuration not stated),-7%,1%,-5%,-9%,13µM*,103%,23%,21%,u
Cc1ccc(-n2ncc3c(NC4CCCCC4)ncnc32)cc1C,x,x,x,-2%,x,278%,27%,u,1.8µM*
COc1ccc(C(=O)Nc2cc(S(=O)(=O)c3ccc(Cl)cc3)c(O)c(C)c2C)cc1,x,x,x,-14%,x,61%,19%,14%,-14%
